Where “and” joins values, the source holds several entries; their conditions need not be identical. Equal values may be shown once. Results filed as inconclusive are left out. Calls of active or inactive are those of the source. Unless noted, calls come from the whole dose curve; as a rule, active = well fitted curve in the direction sought with a large enough effect; inconclusive = small, poorly fitted or top-dose-only effect, or another doubt; inactive = no such curve, though single readings can be large; an effect the other way counts as inactive or inconclusive.
Assays:
[1] = Cell Viability - BJ (AID 421; calls by dose curve;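 note: potency is the fitted concentration of half-maximal effect; cells exposed to compound for 40 hours at 37 °C before readout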); settings: BJ fibroblast viability, qHTS
Summary of the method: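 Cytotoxicity as drop in intracellular ATP (CellTiter-Glo, 20 min RT) after 40 hr compound exposure of BJ fibroblasts at 37 °C. Titrations scaled between DMSO and 100 uM tamoxifen, Hill-fitted for AC50.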

[2] = Cell Viability - HUV-EC-C (AID 542); settings: HUV-EC-C endothelial cell viability, qHTS; series mostly up to 92.2 µM; note: % is set by controls: 0 for no effect and ±100 for the full control effect; nearly all actives have a fitted effect of over 35% in size
Summary of the method: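 HUV-EC-C normal human vascular endothelial cells, 1000 cells/well, pre-incubated 5 hr at 37 °C, then exposed to compounds for 40 hr at 37 °C in complete medium. Viability measured as intracellular ATP by CellTiter-Glo luminescence; AC50 from Hill fits.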

[3] = Cellular Toxicity (caspase-3) HUV-EC-C (AID 656); settings: HUV-EC-C cells, caspase-3 activation (apoptosis), vehicle = 0, 100 µM tamoxifen = 100%; series mostly up to 92.2 µM
Summary of the method: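 HUV-EC-C cells (1000/well) in complete medium, compound-treated 16 h at 37 °C; caspase-3/7 activity read by Caspase-Glo 3/7 luminescence. Normalized to DMSO (basal) and 100 uM tamoxifen (100%); AC50 from Hill-equation concentration-response fits.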

[4] = Cellular Toxicity (caspase-3) MRC-5 (AID 659); settings: MRC-5 cells, luminescence, normalized: DMSO 0%, 10 µM staurosporine 100%; series mostly up to 91.7 µM
Summary of the method: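 Concentration-dependent caspase 3/7 activation is measured in human normal lung fibroblasts (MRC-5) following 16-hour treatment. AC50 values come from standard Hill-equation modeling of luminescence normalized to DMSO and 10 uM staurosporine.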

[5] = Cellular Toxicity (caspase-3) Mesangial (AID 660); settings: mesangial cells, normalized: DMSO 0%, 100 µM tamoxifen 100%; series mostly up to 91.7 µM;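 note: cells exposed to compound for 16 h before the caspase read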
Summary of the method: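 Human renal glomerular mesangial cells (1000/well) were treated with compounds for 16 h at 37 °C in complete medium, then caspase 3/7 activity was read by Caspase-Glo luminescence. Data were normalized to DMSO and 100 uM tamoxifen; AC50 from Hill fits.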

[6] = Cellular Toxicity (caspase-3) SK-N-SH (AID 661); settings: SK-N-SH caspase-3 activation, qHTS; series mostly up to 91.7 µM
Summary of the method: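 SK-N-SH human neuroblastoma cells (1500/well) were treated with compounds for 16 hr at 37 °C in complete medium; caspase 3/7 activity was read by Caspase-Glo luminescence. AC50 came from Hill fits of data normalized to DMSO and 10 uM staurosporine.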

[7] = Cellular Toxicity (caspase-3) Hek293 (AID 664); settings: HEK293 caspase-3 activation, DMSO = 0%, 100 µM tamoxifen = 100%; at 92.2 µM (top of the series);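 note: cells exposed to compound for 16 h at 37 °C before readout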
Summary of the method: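 HEK293 cells were exposed to compounds in complete medium for 16 hr at 37 °C, then caspase-3/7 activity was read by Caspase-Glo 3/7 luminescence after 20 min at room temperature. Data normalized to DMSO and 100 uM tamoxifen; AC50 from Hill fits.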

[8] = Cellular Toxicity (caspase-3) NIH 3T3 (AID 666); settings: NIH 3T3 caspase-3 activation, apoptosis/toxicity; series mostly up to 92.2 µM;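 note: caspase signal read after 16 h compound exposure; 0% = DMSO basal and 100% = 100 µM tamoxifen stimulation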
Summary of the method: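 Mouse NIH 3T3 fibroblasts (1000 cells/well) were treated with compound for 16 hr at 37°C in complete medium; caspase-3/7 activity was read by Caspase-Glo luminescence. Normalized to DMSO and 100 uM tamoxifen; AC50 from Hill fits.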

[9] = MultiTox-Fluor Cytotoxicity Assay - LYMP1-001 - Dead Cells (AID 946); settings: LYMP1-001 lymphoblastoid cells, dead-cell protease fluorescence; series mostly up to 92.2 µM
Summary of the method: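 Cytotoxicity as increased dead-cell protease fluorescence (bis-AAF-R110, 485/520 nm), read 60 min after MultiTox-Fluor reagent. Human lymphoblastoid line exposed 16 h; Hill-fitted AC50, with DMSO as 0% and 15 uM tetraoctylammonium bromide as 100%.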

[10] = Cell Viability - LYMP1-002 - Assay at 16 hr (AID 948); settings: LYMP1-002 lymphoblastoid cell viability; series mostly up to 92.2 µM;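 note: 0% = DMSO alone and full effect = 92 µM tetraoctylammonium bromide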
Summary of the method: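 LYMP1-002 human lymphoblastoid cells, 2500/well, were treated with compounds for 16 hr at 37 C in complete medium. Viability was read as intracellular ATP by CellTiter-Glo luminescence, and AC50 was derived from a Hill fit to concentration-response data.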

[11] = MultiTox-Fluor Cytotoxicity Assay - LYMP1-003 - Live Cells (AID 962); settings: LYMP1-003 lymphoblastoid cells, MultiTox-Fluor live-cell protease fluorescence; series mostly up to 92.2 µM;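 note: 0% = DMSO only and full loss = 92 µM tetraoctylammonium bromide; cytotoxic hits lower the live-cell protease signal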
Summary of the method: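 LYMP1-003 human lymphoblastoid cells (2500/well) in complete medium were preincubated 5 hr at 37 C, then exposed to compounds for 16 hr at 37 C. Live-cell protease cleavage of GF-AFC read by fluorescence (Ex/Em 405/510); AC50 from Hill fits.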

[12] = Cell Viability - LYMP2-003 (AID 965); settings: LYMP2-003 lymphoblastoid cell viability; series mostly up to 92.2 µM;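 note: cells exposed to compounds for 24 h before reading; 0% = DMSO only and full effect = 92 µM tetraoctylammonium bromide; nearly all actives have a fitted effect of over 50% in size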
Summary of the method: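 Human lymphoblastoid LYMP2-003 cells, 2500/well, exposed to compounds for 24 h at 37 C in complete medium. Viability read as intracellular ATP by CellTiter-Glo luminescence; AC50 from Hill-equation fits of qHTS concentration-response data.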

[13] = Cell Viability - LYMP2-013 (AID 970); settings: LYMP2-013 lymphoblastoid cells viability; series mostly up to 92.2 µM;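 note: 0% = DMSO only and full inhibition = tetraoctylammonium bromide control; nearly all actives have a fitted effect of over 55% in size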
Summary of the method: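 Human lymphoblastoid cells, 2500/well, were preincubated 5 hr at 37 C, then treated with compounds for 24 hr at 37 C in complete medium. Intracellular ATP was read by CellTiter-Glo luminescence; AC50 from Hill-equation fits of concentration-response data.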

[14] = Cell Viability - LYMP2-015 (AID 971); settings: LYMP2-015 lymphoblastoid cell viability; series mostly up to 92.2 µM;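 note: 0% = DMSO only and full effect = 92 µM tetraoctylammonium bromide; nearly all actives have a fitted effect of over 55% in size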
Summary of the method: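 Human lymphoblastoid cells (2500/well) in complete medium were preincubated 5 hr at 37 C, then compound-treated 24 hr at 37 C. Intracellular ATP was read by CellTiter-Glo luminescence after 30 min at room temperature; AC50 came from Hill-equation concentration-response fits.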

[15] = Cell Viability - LYMP2-017 (AID 972); settings: LYMP2-017 lymphoblastoid cell viability; series mostly up to 92.2 µM; note: % is set by controls: 0 for no effect and ±100 for the full control effect; nearly all actives have a fitted effect of over 55% in size
Summary of the method: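 Human lymphoblastoid cells (2500/well) were seeded in complete medium, held 5 hr at 37 C, then exposed to compounds for 24 hr at 37 C. Intracellular ATP was read by CellTiter-Glo luminescence after 30 min at room temperature, with AC50 values from Hill-equation fits.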

[16] = Cell Viability - LYMP2-007 (AID 979); settings: LYMP2-007 lymphoblastoid cell viability; series mostly up to 92.2 µM;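 note: cells exposed to compound for 24 h before reading; 0% = DMSO only and the negative end = 92 µM tetraoctylammonium bromide; nearly all actives have a fitted effect of over 60% in size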
Summary of the method: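 Human lymphoblastoid cells (2500/well) were plated in complete medium, incubated 5 hr at 37 C, then exposed to compounds for 24 hr at 37 C. Intracellular ATP was read by CellTiter-Glo luminescence after 30 min at room temperature; AC50 from Hill fits.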

[17] = qHTS Assay for Identification of Small Molecule Inducers of Hypoxia Response (AID 2120; active = well fitted curve in the direction sought with a large enough effect in the signal ratio, with a control signal flat, not every such curve was filed as active; the % refers to the signal ratio; note: 0% is about no effect); settings: hypoxia response reporter cells, beta-lactamase ratio readout; series mostly up to 104 µM
Summary of the method: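 HRE-beta-lactamase reporter in CellSensor HRE-bla ME-180 cells, 2500 cells/well in Opti-MEM with 0.5% dialyzed FBS; compounds tested as titration series, 17 h at 37 degrees C. CCF4 substrate 2.5 h at room temperature; AC50 from 460/530 nm ratio.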

[18] = target: Peroxisome proliferator-activated receptor alpha (Homo sapiens) (UniProt Q07869); test: qHTS assay for small molecule agonists of the peroxisome proliferator-activated receptor alpha (PPARalpha) signaling pathway (AID 651778); settings: PathHunter PPARalpha complementation, chemiluminescence, 6 h; stronger effect = higher value; note: % of control where 0% means no effect
Chain of Peroxisome proliferator-activated receptor alpha (Homo sapiens) (Q07869 whole entry, looked up): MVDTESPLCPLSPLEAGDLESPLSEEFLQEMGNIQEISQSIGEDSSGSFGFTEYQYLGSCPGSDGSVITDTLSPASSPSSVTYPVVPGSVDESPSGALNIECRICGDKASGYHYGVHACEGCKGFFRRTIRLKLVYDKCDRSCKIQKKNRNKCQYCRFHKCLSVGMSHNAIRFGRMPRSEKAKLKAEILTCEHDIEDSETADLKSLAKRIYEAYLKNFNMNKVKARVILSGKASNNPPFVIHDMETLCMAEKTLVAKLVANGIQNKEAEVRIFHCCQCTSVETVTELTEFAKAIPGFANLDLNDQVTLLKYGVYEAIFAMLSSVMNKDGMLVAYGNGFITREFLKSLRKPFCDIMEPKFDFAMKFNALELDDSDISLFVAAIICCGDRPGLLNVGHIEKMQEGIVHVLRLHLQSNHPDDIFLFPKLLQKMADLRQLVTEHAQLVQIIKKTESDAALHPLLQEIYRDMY
Summary of the method: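 Chemiluminescence from complemented enzyme reported PPARalpha activation in cells after 6 hr of compound treatment at 37 C. The detection reagent was incubated for 60 min at room temperature, and compounds were scored as agonists.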

[19] = qHTS assay for small molecule agonists of the antioxidant response element (ARE) signaling pathway measured by Nrf2-dependant transcriptional activity - cell viability counter screen (AID 720653; active = well fitted curve in the direction sought with a large enough effect in the repeat runs; an effect the other way counts as inactive or inconclusive; note: % is set by controls: 0 for no effect and ±100 for the full control effect); settings: ARE-bla HepG2 viability, CellTiter-Glo ATP luminescence, 16 h; stronger effect = lower value
Summary of the method: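 Cytotoxicity counter screen: intracellular ATP quantified by CellTiter-Glo luminescence in the same ARE-bla HepG2 plates, after 16 h compound exposure and a 2 h beta-lactamase substrate step.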

[20] = qHTS assay for cell viability of the p53RE-bla HCT-116 cell line (AID 743292); settings: p53RE-bla HCT-116 viability, ATP luminescence, 16 h; series mostly up to 95 µM; note: % is set by controls: 0 for no effect and ±100 for the full control effect; nearly all actives have a fitted effect of over 55% in size
Summary of the method: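 Luminescent ATP quantitation (CellTiter-Glo) served as the viability read-out; reagent was added after 16 h compound exposure at 37 C and read after 30 min at room temperature. Cells: p53RE-bla HCT-116, 4,000 per well.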

CC(Cl)(Cl)Cl
inactive: Potency [1] > 92 µM | Potency [2] | outcome [3] | outcome [4] | outcome [5] | Potency [6] | caspase-3 activation [7] -1.64% | Potency [8] | outcome [9] | outcome [10] | outcome [11] | Potency [12] | Potency [13] | Potency [14] | Potency [15] | Potency [16] | Potency [17] | max response [18] -3.93% and -1.58% | max response [19] 0.834% and -5.56% | Potency [20]

COc1ccccc1N
inactive: Potency [1] > 92 µM | Potency [2] | outcome [3] | outcome [4] | outcome [5] | Potency [6] | caspase-3 activation [7] 1.4% | Potency [8] | outcome [9] | outcome [10] | outcome [11] | Potency [12] | Potency [13] | Potency [14] | Potency [15] | Potency [16] | Potency [17] | max response [18] -0.908% | max response [19] 6.75% | Potency [20]

CCCCCCCCCCCCCl
inactive: Potency [1] > 92 µM | Potency [2] | outcome [3] | outcome [4] | outcome [5] | Potency [6] | caspase-3 activation [7] 2.31% | Potency [8] | outcome [9] | outcome [10] | outcome [11] | Potency [12] | Potency [13] | Potency [14] | Potency [15] | Potency [16] | Potency [17] | max response [18] -2.89% | max response [19] -2.45% | Potency [20]

CCCCCOC(=O)c1ccccc1C(=O)OCCCCC
inactive: Potency [1] > 92 µM | Potency [2] | outcome [3] | outcome [4] | outcome [5] | Potency [6] | caspase-3 activation [7] 3.92% | Potency [8] | outcome [9] | outcome [10] | outcome [11] | Potency [12] | Potency [13] | Potency [14] | Potency [15] | Potency [16] | Potency [17] | max response [18] -4.34% and -0.557% | max response [19] 0.29% and 4.72% | Potency [20]

O=S(=O)(Cl)c1ccccc1
inactive: Potency [1] > 92 µM | Potency [2] | outcome [3] | outcome [4] | outcome [5] | Potency [6] | caspase-3 activation [7] -0.803% | Potency [8] | outcome [9] | outcome [10] | outcome [11] | Potency [12] | Potency [13] | Potency [14] | Potency [15] | Potency [16] | Potency [17] | max response [18] -0.206% and -0.679% | max response [19] 9.62% and -3.03% | Potency [20]

S=c1[nH]c2ccccc2[nH]1
inactive: Potency [1] > 92 µM | Potency [2] | outcome [3] | outcome [4] | outcome [5] | Potency [6] | caspase-3 activation [7] 0.513% | Potency [8] | outcome [9] | outcome [10] | outcome [11] | Potency [12] | Potency [13] | Potency [14] | Potency [15] | Potency [16] | Potency [17] | max response [18] -5.62% | max response [19] 2.67% | Potency [20]
